{
  "source": "PubChem BioAssay AID1347430",
  "about": "(National Center for Advancing Translational Sciences (NCATS), 2020)",
  "note": "Out of some 91,000 compounds screened, about 130 (0.14%) were called active. Roughly 3% stayed inconclusive and do not appear here. The call rests on the fitted dose curve; in most records, active means well fitted inhibition curve with a large enough effect; inconclusive means small, poorly fitted or top-dose-only effect; inactive means flat fitted curve, though single readings scatter. The list comes from a sample in which actives are over-represented; it also holds similar structures and randomly drawn compounds. A call without a number means that no potency is given here. Potency means the concentration at half of the fitted maximal effect.",
  "data": [
    {"test_system": "Uracil-DNA glycosylase", "assay": "Primary qHTS assay for inhibitors of Activation Induced Cytidine Deaminase (AID): UDG Counterscreen signal; further: nearly all actives have a fitted effect of over 65% in size", "details": "FRET deamination/UDG coupled assay, UDG read, 4 h; series mostly up to 115 µM", "text": "Assay Provider (PI) Patricia Gearhart Ph.D.\nNational Institute on Aging\nNational Institute of Health (NIH), Bethesda, MD\nAssay Provider (PI) Rahul Kohli Ph.D.\nPerelman School of Medicine\nUniversity of Pennsylvania, Philadelphia, PA\nActivation-Induced Deaminase (AID) is a cytosine deaminase which converts cytosine into uracil within stretches of ssDNA. The presence of uracil in DNA initiates a cascade of mutagenic DNA repair to introduce point mutations and DNA double strand breaks. Specific targeting of AID to the immunoglobulin heavy chain loci (Igh) promotes mutagenesis in the antibody variable region for somatic hypermutation (SHM) or switch regions leading to class switch recombination (CSR). However, AID also plays a role in accumulating unnecessary mutations across the genome. Mis-targeting of AID results in the initiation of tumor development and leads to greater drug resistance among cancer cells when continually expressed. To identify an AID inhibitor, a small molecule library will be screened in collaboration with NCATS core facility at NIH. To confirm biological function, inhibitors will be examined in an in vitro murine B-cell activation assay and subsequent secondary validation screens. Top molecules will be further screened to identify inhibitory efficacy against a wild type primary splenocytes assay. Using these approaches, we hope to identify a small molecule with great efficacy and low toxicity for use as a molecular probe to further characterize AID's intricacies, or even as a therapeutic.\nA FRET based analysis of cytosine deamination, was developed to identify potential inhibitors of AID catalytic activity. This screen has two signal output, Read 1 evaluates the AID inhibition response. The second readout (Read 2) evaluates UDG response and is uses as a counterscreen to exclude false positive inhibitors. Inhibition in AID and inactivity in the UDG signal is the desired outcome for this assay.\nSEQUENCE No. (e.g., 1, 2, 3, etc.); […] (e.g., Cells, Incubation, Reagent, etc.); VALUE; DESCRIPTION\n1a; Reagent; 3 uL; [4/3x] 1 uM AID/2.67 U/mL UDG\n1b; Reagent; 3 uL; 2 U/mL UDG\n1c; Reagent; 3 uL; 1 uM AID\n2a; Compound; 46 nL; Follow-up plates (0.64 uM - 10 mM)\n2b; Control; 46 nL; ATA ([…] - 10 mM)\n3; Time; 10 min; incubation at room temperature\n5; Time; 4 hr; incubation at room temperature\n6; Reagent; 4 uL; [2x] 250 mM NaOH\n7; Time; 15 sec; centrifuge at 1000 rpm\n8; Time; 30 min; incubation at room temperature\n9a; Detection; fluorescence (Read 1: AID); EnVision (PerkinElmer) plate reader, 540 excitation and 590 emission filters\n9b; Detection; fluorescence (Read 2: UDG); EnVision (PerkinElmer) plate reader, 560 excitation and 665 emission filters\nNOTES (numbers refer to sequence above)\n1a; Reagents were dispensed in a medium-binding black solid-bottom Greiner plates (789176F) using a BioRptr liquid dispenser. Dispense 3 uL of [4/3x] 1 uM AID (provided by Kohli lab) and [4/3x] 2 U/mL UDG (NEB M0280L) into columns 1, 2, 5 to 48.\n1b; Dispense 3 uL of [4/3x] 2 U/mL UDG into column 3.\n1c; Dispense 3 uL of [4/3x] 1 uM AID into column 4.\n2a; Compound (7-points [uM] (0.64; 3.2; 16; 80; 400; 2,000; 10,000; 20,000) double pin-transferred (Dip Factor = 2) using the Kalypsys (Wako USA) pintool equipped with a 1536 pinhead for a final concentration range of 7.32 nM - 114 uM.\n2b; 10 mM Aurintricarboxylic Acid (Sigma A1895) (ATA, 8-point, n = 2, 1:2.5 dilution in column 2) double pin-transferred (Dip Factor = 2) using the Kalypsys (Wako USA) pintool equipped with a 1536 pinhead for a [final] range of 186 nM - 114 uM.\n3; Room temperature incubation.\n4; Dispense 1 uL of substrate mixture from the Kohli lab [4x] […] DJC20 and [4x] 250 nM DJC23 into columns 1 to 48 .\n5; Room temperature incubation.\n6; Dispense 4 uL of substrate mixture [2x] 250 mM NaOH into columns 1 to 48.\n7; Centrifugation step to remove bubbles.\n8; Room temperature incubation\n9a; Fluorescence signal (column label AID) was read using the EnVision plate reader. […]", "values": [
      {"compound": "CC(=O)c1c(C)[nH]c(C(=O)OCC(=O)Nc2ccc(Br)c(C)c2)c1C", "Potency": "inactive"},
      {"compound": "CC(C)COC(=O)c1nn(Cc2ccccc2)c(=O)c2ccccc12", "Potency": "inactive"},
      {"compound": "Cc1[nH]c2ccccc2c1C(=O)C(C)Sc1nnnn1C1CCCC1", "note": "(stereo not given)", "Potency": "inactive"},
      {"compound": "CCc1ccccc1N(C)C(=O)C1CCCN(c2ncnc3onc(-c4ccc(F)cc4)c23)C1", "note": "(stereo not given)", "Potency": "inactive"},
      {"compound": "NCCOc1cccc(C(F)(F)F)c1", "Potency": "inactive"},
      {"compound": "O=C(Nc1ccc2nc(SCC(=O)N3CCCc4ccccc43)sc2c1)c1ccc(F)cc1", "Potency": "inactive"},
      {"compound": "CCCc1c(C(=O)OCC)nnc2c(-c3ccc(Cl)cc3)c(C)nn12", "Potency": "inactive"},
      {"compound": "O=C(CCC1CCCC1)N1CCN(CC2CC=CCC2)CC1", "note": "(stereo not given)", "Potency": "inactive"},
      {"compound": "CN(/C=C/C(=O)C(F)(F)F)C1(c2ccccc2Cl)CCCCC1=O", "note": "(stereo not given)", "Potency": "inactive"},
      {"compound": "COc1ccc(CNC(=S)NCC(C)N2CCCCC2C)cc1", "note": "(stereo not given)", "Potency": "inactive"},
      {"compound": "O=C(c1ccn(COc2ccccc2)n1)N1CCN(Cc2ccc(Cl)cc2)CC1", "Potency": "inactive"},
      {"compound": "CCN(CC)S(=O)(=O)c1ccc([N+](=O)[O-])cc1", "Potency": "inactive"},
      {"compound": "O=C(Nc1cccc(S(=O)(=O)N2CCCC2)c1)c1n[nH]c2ccccc12", "Potency": "inactive"},
      {"compound": "CN(Cc1ccsc1)C(=O)CCc1cccs1", "Potency": "inactive"},
      {"compound": "Cc1cccc(C(=O)Nc2ccc3nsnc3c2)c1", "Potency": "inactive"},
      {"compound": "CCN(Cc1cccs1)C(=O)CC1CC2CCC1C2", "note": "(stereo not given)", "Potency": "inactive"},
      {"compound": "NCc1ccc(CN2CCCCCCC2)cc1", "Potency": "inactive"},
      {"compound": "Cn1nc(C(=O)OCC(=O)N(Cc2ccccc2)C(C)(C)C)c2ccccc2c1=O", "Potency": "inactive"},
      {"compound": "COC(=O)c1c(C)[nH]c(C(=O)CSc2nncs2)c1C", "Potency": "inactive"},
      {"compound": "Cn1c(=O)c2c(ncn2CC(=O)OCc2ccccc2F)n(C)c1=O", "Potency": "inactive"},
      {"compound": "N#Cc1ccc(CCC(=O)NCc2ccc(F)cc2)cc1", "Potency": "inactive"},
      {"compound": "COc1cc(C(=O)Nc2ncccc2C)cc(Cl)c1OC(C)C", "Potency": "inactive"},
      {"compound": "O=C(O)c1cccnc1SC(F)(F)F", "Potency": "inactive"},
      {"compound": "Cc1ccc(C(=O)N2CCCc3cc(C(=O)NCCC(C)C)ccc32)cc1", "Potency": "inactive"},
      {"compound": "CCN1CCC(CNC(=O)c2cc(C)nc3cc(F)ccc23)CC1", "Potency": "inactive"},
      {"compound": "COc1ccccc1C(=O)Nc1ccc(O)c(-c2nc3ccccc3o2)c1", "Potency": "inactive"},
      {"compound": "COCC(C)n1c(COc2ccccc2F)nnc1SCC(C)C", "note": "(stereo not given)", "Potency": "inactive"},
      {"compound": "Cc1csc(CNC(=O)c2cnccn2)n1", "Potency": "inactive"},
      {"compound": "Cc1ccccc1NC(=O)/C(C#N)=C/c1ccc(OC(=O)c2ccccc2)cc1", "Potency": "inactive"},
      {"compound": "N#Cc1cccc(C(=O)OCc2cccnc2)c1", "Potency": "inactive"},
      {"compound": "CCCCc1cnc2c(c1SCC(=O)NCC1CCCO1)c(=O)n(C)c(=O)n2C", "note": "(stereo not given)", "Potency": "inactive"},
      {"compound": "N#C/C(=C/c1ccccc1OC(F)F)c1nc2cc(C(F)(F)F)ccc2s1", "Potency": "inactive"},
      {"compound": "CC(C)(C)c1ccccc1OCC(=O)Nc1cccc(C#N)c1", "Potency": "inactive"},
      {"compound": "CCCCn1c(=O)[nH]c(=O)c2c1nc(COC(=O)c1cc(C)ccc1C)n2CCC", "Potency": "inactive"},
      {"compound": "O=C(CCc1ncc(-c2ccc(F)cc2)o1)NCc1ccc(OC(F)F)cc1", "Potency": "inactive"},
      {"compound": "Cc1ccc(NC(=O)c2ccc(Cl)cc2N2CCCC2=O)cc1", "Potency": "inactive"},
      {"compound": "N#Cc1cccc(C(=O)NC(c2ccccc2)c2cccs2)c1", "note": "(stereo not given)", "Potency": "inactive"},
      {"compound": "CCc1ccc(Sc2cc(C(=O)NC3CCCC3)c3ccccc3n2)cc1", "Potency": "inactive"},
      {"compound": "Cc1nc2ccc(C(=O)NCC(=O)NCC(F)(F)F)cc2nc1C", "Potency": "inactive"},
      {"compound": "CCc1nnc(SCC(=O)Nc2ccc(Cl)c(Cl)c2)n1-n1cccc1", "Potency": "inactive"},
      {"compound": "CCCc1cc(=O)oc2c(C)c(OCC(=O)NCc3ccccn3)ccc12", "Potency": "inactive"},
      {"compound": "CCCC/C=N/NC(=O)CCCCCCCCCCC", "Potency": "inactive"},
      {"compound": "COc1cccc2cc(/C=C(/C#N)c3nc4ccccc4[nH]3)oc12", "Potency": "inactive"},
      {"compound": "COc1ccc(NC(NC(=O)C(C)C)C(Cl)(Cl)Cl)cc1", "note": "(stereo not given)", "Potency": "inactive"},
      {"compound": "COc1ccccc1Cc1nc2ccccc2nc1SCC(=O)N1CCCc2ccccc21", "Potency": "89.1 µM (active)"},
      {"compound": "CN(Cc1ccccc1)c1ncnc2onc(-c3ccc(F)cc3)c12", "Potency": "inactive"},
      {"compound": "CC(C)=CC(=O)Nc1ccccc1SC1CCCC1", "Potency": "inactive"},
      {"compound": "CCCCCCCc1ccc(-c2ccc(OC)cc2)nc1", "Potency": "inactive"},
      {"compound": "CCc1c(C)sc(NC(=O)c2cccc3ccccc23)c1C#N", "Potency": "inactive"},
      {"compound": "Oc1ccc(Cl)cc1C=NCc1ccc(F)cc1Cl", "Potency": "inactive"},
      {"compound": "Fc1ccc(NCC23CC4CC(CC(C4)C2)C3)cc1", "Potency": "inactive"},
      {"compound": "COc1ccc(C(=O)COC(=O)C(C)Oc2ccc(F)cc2)cc1OC", "note": "(stereo not given)", "Potency": "inactive"},
      {"compound": "CCNc1nc(-c2cccs2)nc2ccccc12", "Potency": "inactive"},
      {"compound": "Cc1ccc(C(CNC(=O)c2cc(-c3ccccc3)on2)N2CCC(C)CC2)o1", "note": "(stereo not given)", "Potency": "inactive"},
      {"compound": "COc1ccc(Cl)cc1COc1ccccc1C#N", "Potency": "inactive"},
      {"compound": "CCC(Sc1nc2nccnc2c(=O)n1Cc1ccc(OC)cc1)C(=O)NCc1ccc(C)cc1", "note": "(stereo not given)", "Potency": "inactive"},
      {"compound": "CN(Cc1ccc2c(c1)OCCO2)CC(O)COc1ccccc1C(C)(C)C", "note": "(stereo not given)", "Potency": "inactive"},
      {"compound": "CC(C)(C)C(=O)Nc1ccc(-c2csc(N)n2)cc1", "Potency": "inactive"},
      {"compound": "Cc1ccc(-c2nnc(SCC(=O)Nc3cc(C)on3)n2C2CC2)cc1", "Potency": "inactive"},
      {"compound": "O=C(O)c1ccc(Nc2nc(-c3ccc4ccccc4c3)cs2)cc1O", "Potency": "inactive"},
      {"compound": "COc1ccc(NS(=O)(=O)c2cc3c4c(c2)CC(=O)N4CCC3)cc1Cl", "Potency": "89.1 µM (active)"},
      {"compound": "O=C(COc1cc(Cl)c(Cl)cc1Cl)Nc1ccc2oc(-c3ccncc3)nc2c1", "Potency": "inactive"},
      {"compound": "CCOc1cc(C#N)ccc1OC(C)C(=O)c1ccc(OC)cc1", "note": "(stereo not given)", "Potency": "inactive"},
      {"compound": "Cc1cc(C)c2c(c1)/C(=N/Nc1nc3ccccc3[nH]1)CCC2", "Potency": "inactive"},
      {"compound": "C/C(=N\\NC(=O)C1CC1c1ccccc1)c1ccc(C)c(C)c1", "note": "(stereo not given)", "Potency": "inactive"}
    ]}
  ]
}
